Test results as given in the supplement of paper PMC12282887.
± gives the standard deviation of the averaged measurements.

How the values were obtained:
Assay in all cases: promoter activity interaction Z-score (Lux/OD deviation from empty-vector control); higher = stronger promoter induction by the compound
[1] = tested on: E. coli BW25113 acrABp lux reporter
Method in brief: (§1)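 Four 1:2 dilutions of each compound were tested in biological duplicates on E. coli BW25113 carrying low-copy luxCDABE promoter reporters, either wild type or deleted for one of three genes. Cultures of 40 µl LB Lennox in 384-well plates were kept at 37°C and read for OD600 and luminescence every 30 min for 12 h. Integration windows were 0–8 h for wild type and 1–9 h for deletion strains, and wells under 10% of the median growth value were discarded. The score is a Z-transformed residual of growth-normalised luminescence relative to a control fit.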

[2] = tested on: E. coli BW25113 micFp lux reporter
Method in brief: as §1

[3] = tested on: E. coli BW25113 ompFp lux reporter
Method in brief: as §1

[4] = tested on: E. coli BW25113 robp lux reporter
Method in brief: as §1

[5] = tested on: E. coli BW25113 soxSp lux reporter
Method in brief: as §1

[6] = tested on: E. coli BW25113 tolCp lux reporter
Method in brief: as §1

[7] = 11.9 µg/ml, genetic background: wild type
[8] = 11.9 µg/ml, genetic background: ΔmarA
[9] = 11.9 µg/ml, genetic background: Δrob
[10] = 11.9 µg/ml, genetic background: ΔsoxS
[11] = 23.7 µg/ml, genetic background: wild type
[12] = 23.7 µg/ml, genetic background: ΔmarA
[13] = 23.7 µg/ml, genetic background: Δrob
[14] = 23.7 µg/ml, genetic background: ΔsoxS
[15] = 47.4 µg/ml, genetic background: wild type
[16] = 47.4 µg/ml, genetic background: ΔmarA
[17] = 47.4 µg/ml, genetic background: Δrob
[18] = 47.4 µg/ml, genetic background: ΔsoxS
[19] = 94.8 µg/ml, genetic background: wild type
[20] = 94.8 µg/ml, genetic background: ΔmarA
[21] = 94.8 µg/ml, genetic background: Δrob
[22] = 94.8 µg/ml, genetic background: ΔsoxS

NCCc1ccc(O)c(O)c1 [Dopamine]
promoter activity interaction Z-score [1, 7]: 0.174 ± 0.27
promoter activity interaction Z-score [1, 8]: -0.87 ± 0.6
promoter activity interaction Z-score [1, 9]: -0.259 ± 0.25
promoter activity interaction Z-score [1, 10]: 0.316 ± 0.49
promoter activity interaction Z-score [1, 11]: -0.0683 ± 0.28
promoter activity interaction Z-score [1, 12]: -0.0201 ± 0.65
promoter activity interaction Z-score [1, 13]: -0.428 ± 0.0062
promoter activity interaction Z-score [1, 14]: -0.0876 ± 0.18
promoter activity interaction Z-score [1, 15]: 0.18 ± 0.084
promoter activity interaction Z-score [1, 16]: -1.12 ± 0.53
promoter activity interaction Z-score [1, 17]: -0.499 ± 0.094
promoter activity interaction Z-score [1, 18]: -0.0203 ± 0.46
promoter activity interaction Z-score [1, 19]: -0.304 ± 0.4
promoter activity interaction Z-score [1, 20]: -0.754 ± 0.56
promoter activity interaction Z-score [1, 21]: -0.623 ± 0.094
promoter activity interaction Z-score [1, 22]: -0.852 ± 0.031
promoter activity interaction Z-score [2, 7]: -0.0957 ± 0.4
promoter activity interaction Z-score [2, 8]: -0.00669 ± 0.09
promoter activity interaction Z-score [2, 9]: -0.0714 ± 0.048
promoter activity interaction Z-score [2, 10]: -0.289 ± 0.13
promoter activity interaction Z-score [2, 11]: 0.149 ± 0.39
promoter activity interaction Z-score [2, 12]: 0.0171 ± 0.089
promoter activity interaction Z-score [2, 13]: -0.0648 ± 0.13
promoter activity interaction Z-score [2, 14]: -0.0534 ± 0.087
promoter activity interaction Z-score [2, 15]: -0.077 ± 0.31
promoter activity interaction Z-score [2, 16]: -0.0143 ± 0.025
promoter activity interaction Z-score [2, 17]: -0.12 ± 0.027
promoter activity interaction Z-score [2, 18]: -0.221 ± 0.014
promoter activity interaction Z-score [2, 19]: -0.3274 ± 0.00091
promoter activity interaction Z-score [2, 20]: 0.0328 ± 0.11
promoter activity interaction Z-score [2, 21]: -0.149 ± 0.093
promoter activity interaction Z-score [2, 22]: -0.745 ± 0.067
promoter activity interaction Z-score [3, 7]: 0.401 ± 0.57
promoter activity interaction Z-score [3, 8]: -0.363 ± 0.16
promoter activity interaction Z-score [3, 9]: -0.182 ± 0.48
promoter activity interaction Z-score [3, 10]: -0.36 ± 0.38
promoter activity interaction Z-score [3, 11]: -0.18 ± 0.33
promoter activity interaction Z-score [3, 12]: 0.285 ± 0.88
promoter activity interaction Z-score [3, 13]: -0.131 ± 0.68
promoter activity interaction Z-score [3, 14]: -0.722 ± 0.37
promoter activity interaction Z-score [3, 15]: 0.112 ± 0.24
promoter activity interaction Z-score [3, 16]: -0.55 ± 0.36
promoter activity interaction Z-score [3, 17]: -0.52 ± 0.2
promoter activity interaction Z-score [3, 18]: -0.843 ± 0.13
promoter activity interaction Z-score [3, 19]: -0.811 ± 0.18
promoter activity interaction Z-score [3, 20]: -0.358 ± 0.12
promoter activity interaction Z-score [3, 21]: -0.473 ± 0.64
promoter activity interaction Z-score [3, 22]: -1.22 ± 0.11
promoter activity interaction Z-score [4, 7]: 0.58 ± 0.43
promoter activity interaction Z-score [4, 8]: -0.0165 ± 0.28
promoter activity interaction Z-score [4, 9]: -0.285 ± 0.42
promoter activity interaction Z-score [4, 10]: -0.285 ± 0.27
promoter activity interaction Z-score [4, 11]: 0.285 ± 0.52
promoter activity interaction Z-score [4, 12]: 1.42 ± 1.2
promoter activity interaction Z-score [4, 13]: -0.0375 ± 0.68
promoter activity interaction Z-score [4, 14]: 0.593 ± 1.6
promoter activity interaction Z-score [4, 15]: 0.737 ± 0.14
promoter activity interaction Z-score [4, 16]: -0.645 ± 0.12
promoter activity interaction Z-score [4, 17]: -0.805 ± 0.17
promoter activity interaction Z-score [4, 18]: -1.1 ± 0.16
promoter activity interaction Z-score [4, 19]: -0.828 ± 0.0096
promoter activity interaction Z-score [4, 20]: 0.583 ± 0.9
promoter activity interaction Z-score [4, 21]: -1.32 ± 0.2
promoter activity interaction Z-score [4, 22]: -2.04 ± 0.13
promoter activity interaction Z-score [5, 7]: 0.474 ± 0.25
promoter activity interaction Z-score [5, 8]: -0.0183 ± 0.11
promoter activity interaction Z-score [5, 9]: -0.0377 ± 0.026
promoter activity interaction Z-score [5, 10]: -0.0441 ± 0.24
promoter activity interaction Z-score [5, 11]: 0.394 ± 0.015
promoter activity interaction Z-score [5, 12]: 0.0576 ± 0.031
promoter activity interaction Z-score [5, 13]: -0.0399 ± 0.15
promoter activity interaction Z-score [5, 14]: -0.277 ± 0.03
promoter activity interaction Z-score [5, 15]: 0.201 ± 0.11
promoter activity interaction Z-score [5, 16]: -0.0617 ± 0.12
promoter activity interaction Z-score [5, 17]: -0.00712 ± 0.2
promoter activity interaction Z-score [5, 18]: -0.3 ± 0.13
promoter activity interaction Z-score [5, 19]: -0.211 ± 0.15
promoter activity interaction Z-score [5, 20]: -0.1512 ± 0.0014
promoter activity interaction Z-score [5, 21]: -0.176 ± 0.19
promoter activity interaction Z-score [5, 22]: -0.581 ± 0.061
promoter activity interaction Z-score [6, 7]: 0.393 ± 0.4
promoter activity interaction Z-score [6, 8]: -0.496 ± 0.057
promoter activity interaction Z-score [6, 9]: -0.398 ± 0.89
promoter activity interaction Z-score [6, 10]: 0.889 ± 0.7
promoter activity interaction Z-score [6, 11]: 0.663 ± 0.58
promoter activity interaction Z-score [6, 12]: 0.117 ± 0.58
promoter activity interaction Z-score [6, 13]: -0.413 ± 0.2
promoter activity interaction Z-score [6, 14]: -0.0415 ± 0.32
promoter activity interaction Z-score [6, 15]: -0.164 ± 0.13
promoter activity interaction Z-score [6, 16]: -0.559 ± 0.79
promoter activity interaction Z-score [6, 17]: -0.226 ± 0.6
promoter activity interaction Z-score [6, 18]: -0.165 ± 0.64
promoter activity interaction Z-score [6, 19]: -0.754 ± 0.24
promoter activity interaction Z-score [6, 20]: -0.55 ± 0.46
promoter activity interaction Z-score [6, 21]: -0.192 ± 0.73
promoter activity interaction Z-score [6, 22]: -1 ± 0.74
